In PubChem BioAssay AID1159580 (chemical genetic matrix, 2015):
Several values for one entry are separate records, joined by “and”; a condition that tells them apart may be missing. Equal values may be shown once. Hit rate of the full screen: of about 5,500 compounds, about 2,000 (36%) were called active. Not shown: some 18% with an inconclusive outcome. No stated cut-off is given here; in the data, active means normalized growth mostly below about 0.91 (no sharp cut-off); inconclusive means no clear call, values can overlap the other calls; inactive means mostly above about 0.92. The list shows a part of the results.

Test: chemical genetic growth profiling, strain panel (AID 1159580);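 further: tested at 20 µM; growth read once vehicle control cultures reached saturation at 30 °C; 1 = growth at the plate median or of vehicle wells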
Conditions: S. cerevisiae deletion strains, growth OD

Q: With O=C(O)/C=C/C=C/c1ccccc1 as the compound, how does the normalized growth (locus YAL021C, strain ccr4, stronger effect = lower value) read?
A: The normalized growth was 0.827 (active).

Q: What about the normalized growth (locus YAL026C, strain drs2, stronger effect = lower value) of the same compound?
A: The normalized growth was 0.783 (active).

Q: And the normalized growth (locus YAL030W, strain snc1, stronger effect = lower value)?
A: The normalized growth was 0.826 (active).

Q: And the normalized growth (locus YBL061C, strain skt5, stronger effect = lower value)?
A: Its normalized growth is 0.826 (active).

Q: And the normalized growth (locus YBR009C, strain hhf1, stronger effect = lower value)?
A: Its normalized growth is 0.83 (active).

Q: And the normalized growth (locus YBR021W, strain FUR4, stronger effect = lower value)?
A: Its normalized growth is 0.862 (inactive).

Q: What about the normalized growth (locus YBR023C, strain chs3, stronger effect = lower value) of the same compound?
A: Its normalized growth is 0.811 (active).

Q: And the normalized growth (locus YBR171W, strain sec66, stronger effect = lower value)?
A: Its normalized growth is 0.83 (active).

Q: And the normalized growth (locus YBR229C, strain ROT2, stronger effect = lower value)?
A: The normalized growth was 0.983 (inactive).

Q: And the normalized growth (locus YBR231C, strain swc5, stronger effect = lower value)?
A: Its normalized growth is 0.804 (active).

Q: And the normalized growth (locus YBR279W, strain paf1, stronger effect = lower value)?
A: Its normalized growth is 0.833 (active).

Q: What about the normalized growth (locus YCL011C, strain gbp2, stronger effect = lower value) of the same compound?
A: Its normalized growth is 0.814 (active).

Q: What about the normalized growth (locus YCL016C, strain dcc1, stronger effect = lower value) of the same compound?
A: The normalized growth was 0.836 (active).

Q: What about the normalized growth (locus YCL029C, strain bik1, stronger effect = lower value) of the same compound?
A: The normalized growth was 0.952 (inactive).

Q: What about the normalized growth (locus YCL069W, strain vba3, stronger effect = lower value) of the same compound?
A: The normalized growth was 0.789 (active).

Q: And the normalized growth (locus YCR088W, strain abp1, stronger effect = lower value)?
A: The normalized growth was 0.764 (active).

Q: And the normalized growth (locus YDL005C, strain med2, stronger effect = lower value)?
A: The normalized growth was 0.875 (active).

Q: And the normalized growth (locus YDL035C, strain GPR1, stronger effect = lower value)?
A: Its normalized growth is 0.964 (inactive).

Q: What about the normalized growth (locus YDL040C, strain nat1, stronger effect = lower value) of the same compound?
A: Its normalized growth is 0.861 (active).

Q: What about the normalized growth (locus YDL074C, strain BRE1, stronger effect = lower value) of the same compound?
A: Its normalized growth is 0.924 (inactive).

Q: And the normalized growth (locus YDL101C, strain DUN1, stronger effect = lower value)?
A: The normalized growth was 0.979 (inactive).

Q: What about the normalized growth (locus YDL134C, strain PPH21, stronger effect = lower value) of the same compound?
A: The normalized growth was 0.97 (inactive).

Q: And the normalized growth (locus YDL185W, strain tfp1, stronger effect = lower value)?
A: The normalized growth was 0.818 (active).

Q: What about the normalized growth (locus YDL192W, strain arf1, stronger effect = lower value) of the same compound?
A: Its normalized growth is 0.922 (inactive).

Q: What about the normalized growth (locus YDR001C, strain nth1, stronger effect = lower value) of the same compound?
A: The normalized growth was 0.793 (active).

Q: And the normalized growth (locus YDR069C, strain doa4, stronger effect = lower value)?
A: Its normalized growth is 0.863 (active).

Q: What about the normalized growth (locus YDR101C, strain arx1, stronger effect = lower value) of the same compound?
A: The normalized growth was 0.938 (inactive).

Q: And the normalized growth (locus YDR137W, strain rgp1, stronger effect = lower value)?
A: The normalized growth was 0.539 (active).

Q: What about the normalized growth (locus YDR150W, strain NUM1, stronger effect = lower value) of the same compound?
A: The normalized growth was 0.966 (inactive).

Q: And the normalized growth (locus YDR159W, strain sac3, stronger effect = lower value)?
A: Its normalized growth is 0.596 (active).

Q: And the normalized growth (locus YDR162C, strain NBP2, stronger effect = lower value)?
A: The normalized growth was 0.943 (inactive).

Q: And the normalized growth (locus YDR195W, strain ref2)?
A: The normalized growth was 1.01 (inactive).

Q: And the normalized growth (locus YDR297W, strain sur2, stronger effect = lower value)?
A: Its normalized growth is 0.816 (active).

Q: And the normalized growth (locus YDR318W, strain mcm21, stronger effect = lower value)?
A: The normalized growth was 0.91 (active).

Q: And the normalized growth (locus YDR334W, strain swr1, stronger effect = lower value)?
A: The normalized growth was 0.746 (active).

Q: And the normalized growth (locus YDR335W, strain msn5, stronger effect = lower value)?
A: Its normalized growth is 0.766 (active).

Q: What about the normalized growth (locus YDR388W, stronger effect = lower value) of the same compound?
A: The normalized growth was 0.931 (inactive).

Q: And the normalized growth (locus YDR392W, strain spt3, stronger effect = lower value)?
A: The normalized growth was 0.624 (active).

Q: And the normalized growth (locus YDR502C, strain sam2, stronger effect = lower value)?
A: The normalized growth was 0.914 (active).

Q: What about the normalized growth (locus YEL003W, strain gim4, stronger effect = lower value) of the same compound?
A: Its normalized growth is 0.836 (active).

Q: And the normalized growth (locus YEL037C, strain rad23, stronger effect = lower value)?
A: The normalized growth was 0.816 (active).

Q: What about the normalized growth (locus YEL061C, strain CIN8 (second series), stronger effect = lower value) of the same compound?
A: The normalized growth was 0.763 (active).

Q: What about the normalized growth (locus YEL061C, strain CIN8, stronger effect = lower value) of the same compound?
A: Its normalized growth is 0.977 (inactive).

Q: And the normalized growth (locus YER015W, strain faa2, stronger effect = lower value)?
A: Its normalized growth is 0.866 (active).

Q: What about the normalized growth (locus YER016W, strain bim1, stronger effect = lower value) of the same compound?
A: The normalized growth was 0.816 (active).

Q: And the normalized growth (locus YER110C, stronger effect = lower value)?
A: The normalized growth was 0.887 (active).

Q: And the normalized growth (locus YER111C, strain swi4, stronger effect = lower value)?
A: The normalized growth was 0.774 (active).

Q: And the normalized growth (locus YER155C, strain BEM2 (second series), stronger effect = lower value)?
A: The normalized growth was 0.636 (active).

Q: And the normalized growth (locus YER155C, strain BEM2, stronger effect = lower value)?
A: Its normalized growth is 0.899 (active).

Q: What about the normalized growth (locus YER167W, strain BCK2, stronger effect = lower value) of the same compound?
A: Its normalized growth is 0.974 (inactive).

Q: What about the normalized growth (locus YFR010W, strain ubp6, stronger effect = lower value) of the same compound?
A: Its normalized growth is 0.803 (active).

Q: And the normalized growth (locus YGL078C, strain dbp3, stronger effect = lower value)?
A: Its normalized growth is 0.806 (active).

Q: And the normalized growth (locus YGL086W, strain mad1, stronger effect = lower value)?
A: The normalized growth was 0.927 (active).

Q: And the normalized growth (locus YGL167C, strain pmr1, stronger effect = lower value)?
A: Its normalized growth is 0.837 (active).

Q: And the normalized growth (locus YGL173C, strain kem1, stronger effect = lower value)?
A: Its normalized growth is 0.804 (active).

Q: What about the normalized growth (locus YGL227W, strain vid30, stronger effect = lower value) of the same compound?
A: The normalized growth was 0.761 (active).

Q: What about the normalized growth (locus YGL240W, strain doc1, stronger effect = lower value) of the same compound?
A: Its normalized growth is 0.629 (active).

Q: And the normalized growth (locus YGL248W, strain PDE1, stronger effect = lower value)?
A: The normalized growth was 0.973 (inactive).

Q: And the normalized growth (locus YGL253W, strain hxk2, stronger effect = lower value)?
A: Its normalized growth is 0.772 (active).

Q: And the normalized growth (locus YGR135W, strain pre9, stronger effect = lower value)?
A: The normalized growth was 0.916 (inactive).

Q: What about the normalized growth (locus YGR229C, strain SMI1, stronger effect = lower value) of the same compound?
A: The normalized growth was 0.993 (inactive).

Q: And the normalized growth (locus YGR252W, strain gcn5, stronger effect = lower value)?
A: Its normalized growth is 0.727 (active).

Q: What about the normalized growth (locus YHR013C, strain ard1, stronger effect = lower value) of the same compound?
A: Its normalized growth is 0.767 (active).

Q: And the normalized growth (locus YHR027C, strain rpn1, stronger effect = lower value)?
A: Its normalized growth is 0.87 (active).

Q: What about the normalized growth (locus YHR030C, strain SLT2, stronger effect = lower value) of the same compound?
A: Its normalized growth is 0.967 (inactive) and 0.21 (active).

Q: What about the normalized growth (locus YHR079C, strain IRE1 (second series), stronger effect = lower value) of the same compound?
A: The normalized growth was 0.927 (inactive).

Q: What about the normalized growth (locus YHR079C, strain IRE1, stronger effect = lower value) of the same compound?
A: Its normalized growth is 0.238 (active).

Q: What about the normalized growth (locus YHR094C, strain hxt1, stronger effect = lower value) of the same compound?
A: The normalized growth was 0.917 (active).

Q: What about the normalized growth (locus YHR129C, strain ARP1, stronger effect = lower value) of the same compound?
A: Its normalized growth is 0.96 (inactive).

Q: What about the normalized growth (locus YHR142W, strain chs7, stronger effect = lower value) of the same compound?
A: Its normalized growth is 0.713 (active).

Q: And the normalized growth (locus YHR200W, strain rpn10, stronger effect = lower value)?
A: Its normalized growth is 0.949 (inactive).

Q: And the normalized growth (locus YIL066C, strain RNR3, stronger effect = lower value)?
A: The normalized growth was 0.996 (inactive).

Q: And the normalized growth (locus YIL073C, strain SPO22, stronger effect = lower value)?
A: The normalized growth was 1.05 (inactive).

Q: What about the normalized growth (locus YIL125W, strain kgd1, stronger effect = lower value) of the same compound?
A: The normalized growth was 0.786 (active).

Q: And the normalized growth (locus YIR030C, strain dcg1, stronger effect = lower value)?
A: The normalized growth was 0.914 (active).

Q: What about the normalized growth (locus YJL092W, strain hpr5, stronger effect = lower value) of the same compound?
A: Its normalized growth is 0.79 (active).

Q: What about the normalized growth (locus YJL095W, strain BCK1 (second series), stronger effect = lower value) of the same compound?
A: The normalized growth was 0.847 (active).

Q: And the normalized growth (locus YJL095W, strain BCK1, stronger effect = lower value)?
A: Its normalized growth is 0.985 (inactive) and 0.23 (active).

Q: What about the normalized growth (locus YJL115W, strain asf1, stronger effect = lower value) of the same compound?
A: The normalized growth was 0.762 (active).

Q: What about the normalized growth (locus YJL129C, strain trk1, stronger effect = lower value) of the same compound?
A: The normalized growth was 0.629 (active).

Q: And the normalized growth (locus YJL134W, strain LCB3, stronger effect = lower value)?
A: Its normalized growth is 0.975 (inactive).

Q: What about the normalized growth (locus YJL154C, strain vps35, stronger effect = lower value) of the same compound?
A: The normalized growth was 0.808 (active).

Q: What about the normalized growth (locus YJL164C, strain tpk1, stronger effect = lower value) of the same compound?
A: The normalized growth was 0.8 (active).

Q: What about the normalized growth (locus YJL166W, strain qcr8, stronger effect = lower value) of the same compound?
A: The normalized growth was 0.813 (active).

Q: And the normalized growth (locus YJL168C, strain set2, stronger effect = lower value)?
A: The normalized growth was 0.929 (active).

Q: What about the normalized growth (locus YJL187C, strain SWE1 (second series), stronger effect = lower value) of the same compound?
A: The normalized growth was 0.975 (inactive).

Q: What about the normalized growth (locus YJL187C, strain SWE1, stronger effect = lower value) of the same compound?
A: The normalized growth was 0.825 (active).

Q: And the normalized growth (locus YJR043C, strain POL32, stronger effect = lower value)?
A: The normalized growth was 0.968 (inactive).
